In ChEMBL document CHEMBL2218924, “A broad activity screen in support of a chemogenomic map for kinase signalling research and drug discovery” (Biochem J, 2013):

Assays:
[1] = biological target: T1, Serine/threonine-protein kinase TBK1 (Homo sapiens) (UniProt Q9UHD2); conditions: at 10 µM
T1 sequence (whole entry): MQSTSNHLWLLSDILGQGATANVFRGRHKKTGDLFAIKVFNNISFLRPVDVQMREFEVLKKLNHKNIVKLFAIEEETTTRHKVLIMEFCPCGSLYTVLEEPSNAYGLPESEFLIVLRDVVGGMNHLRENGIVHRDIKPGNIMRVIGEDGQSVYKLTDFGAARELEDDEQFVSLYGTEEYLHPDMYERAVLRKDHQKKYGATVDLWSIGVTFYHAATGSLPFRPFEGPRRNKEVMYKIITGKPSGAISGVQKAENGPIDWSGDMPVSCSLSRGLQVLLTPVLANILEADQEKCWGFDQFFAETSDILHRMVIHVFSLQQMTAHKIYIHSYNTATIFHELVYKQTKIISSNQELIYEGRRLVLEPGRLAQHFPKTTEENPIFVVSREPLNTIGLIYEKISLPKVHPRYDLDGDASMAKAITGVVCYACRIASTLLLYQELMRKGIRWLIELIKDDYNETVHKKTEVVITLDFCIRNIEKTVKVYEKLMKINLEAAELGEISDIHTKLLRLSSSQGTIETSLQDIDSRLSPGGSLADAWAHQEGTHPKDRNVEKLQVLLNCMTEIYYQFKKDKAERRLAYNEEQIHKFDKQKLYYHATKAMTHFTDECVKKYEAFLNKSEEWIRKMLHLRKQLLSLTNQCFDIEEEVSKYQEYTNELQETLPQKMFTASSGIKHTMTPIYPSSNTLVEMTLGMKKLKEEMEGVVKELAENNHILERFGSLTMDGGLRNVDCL

[2] = biological target: T2, TGF-beta receptor type-1 (Homo sapiens) (UniProt P36897); conditions: at 1 µM
T2 sequence (whole entry): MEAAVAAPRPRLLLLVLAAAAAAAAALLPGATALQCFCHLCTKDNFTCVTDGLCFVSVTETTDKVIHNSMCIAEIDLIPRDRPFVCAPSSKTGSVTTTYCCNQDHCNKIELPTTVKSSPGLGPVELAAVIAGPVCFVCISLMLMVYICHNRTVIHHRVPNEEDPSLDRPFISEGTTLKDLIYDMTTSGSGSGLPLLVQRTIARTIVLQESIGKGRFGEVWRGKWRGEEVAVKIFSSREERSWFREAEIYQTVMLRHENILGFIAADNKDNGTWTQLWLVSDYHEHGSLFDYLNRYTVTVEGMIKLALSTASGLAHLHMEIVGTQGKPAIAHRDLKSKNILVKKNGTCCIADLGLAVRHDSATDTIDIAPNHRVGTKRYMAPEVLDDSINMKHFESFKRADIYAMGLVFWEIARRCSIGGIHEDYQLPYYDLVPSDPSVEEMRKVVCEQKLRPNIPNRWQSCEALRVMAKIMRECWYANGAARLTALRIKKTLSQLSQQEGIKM

[3] = biological target: T2, TGF-beta receptor type-1 (Homo sapiens); conditions: at 10 µM
[4] = biological target: Insulin-like growth factor 1 receptor (Homo sapiens) (UniProt P08069); conditions: at 1 µM
Sequence of Insulin-like growth factor 1 receptor (Homo sapiens) (P08069 31-736 limits assumed): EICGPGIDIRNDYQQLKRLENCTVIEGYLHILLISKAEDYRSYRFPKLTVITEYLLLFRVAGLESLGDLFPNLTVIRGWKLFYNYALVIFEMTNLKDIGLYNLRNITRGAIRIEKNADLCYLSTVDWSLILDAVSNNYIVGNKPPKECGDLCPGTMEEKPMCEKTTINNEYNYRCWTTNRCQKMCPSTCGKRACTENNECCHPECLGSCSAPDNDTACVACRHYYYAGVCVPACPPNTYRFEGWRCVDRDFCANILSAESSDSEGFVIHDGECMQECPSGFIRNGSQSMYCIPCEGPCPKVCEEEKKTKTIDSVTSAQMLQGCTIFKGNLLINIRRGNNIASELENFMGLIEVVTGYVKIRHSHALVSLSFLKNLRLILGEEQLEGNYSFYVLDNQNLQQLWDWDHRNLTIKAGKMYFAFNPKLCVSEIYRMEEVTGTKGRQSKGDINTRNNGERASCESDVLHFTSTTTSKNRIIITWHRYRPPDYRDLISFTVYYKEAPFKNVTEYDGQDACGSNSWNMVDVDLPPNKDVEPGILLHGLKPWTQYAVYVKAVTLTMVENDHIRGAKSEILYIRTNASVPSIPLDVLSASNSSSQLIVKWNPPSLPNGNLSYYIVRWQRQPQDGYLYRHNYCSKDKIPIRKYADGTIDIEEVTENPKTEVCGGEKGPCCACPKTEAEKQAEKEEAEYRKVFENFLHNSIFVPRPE
Sequence of Insulin-like growth factor 1 receptor (Homo sapiens) (P08069 741-1367 limits assumed): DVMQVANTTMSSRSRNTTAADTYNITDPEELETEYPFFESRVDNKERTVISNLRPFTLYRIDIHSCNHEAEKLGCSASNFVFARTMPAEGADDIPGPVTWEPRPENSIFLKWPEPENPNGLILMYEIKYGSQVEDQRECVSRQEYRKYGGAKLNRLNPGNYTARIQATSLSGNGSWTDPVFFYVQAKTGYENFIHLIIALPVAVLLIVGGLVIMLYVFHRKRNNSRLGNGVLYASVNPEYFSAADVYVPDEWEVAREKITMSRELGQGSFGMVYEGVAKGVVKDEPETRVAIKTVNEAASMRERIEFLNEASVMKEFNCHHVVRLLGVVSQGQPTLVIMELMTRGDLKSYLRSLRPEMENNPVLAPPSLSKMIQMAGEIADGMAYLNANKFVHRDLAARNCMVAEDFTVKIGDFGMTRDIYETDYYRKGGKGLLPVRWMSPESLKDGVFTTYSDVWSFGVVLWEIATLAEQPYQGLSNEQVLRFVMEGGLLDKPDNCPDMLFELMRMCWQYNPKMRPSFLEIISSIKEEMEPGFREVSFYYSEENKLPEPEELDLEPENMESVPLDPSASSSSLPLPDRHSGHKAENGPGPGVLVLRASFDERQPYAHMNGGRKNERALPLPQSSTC

[5] = biological target: Insulin-like growth factor 1 receptor (Homo sapiens) (UniProt P08069); conditions: at 10 µM
[6] = biological target: T3, Inhibitor of nuclear factor kappa-B kinase subunit alpha (Homo sapiens) (UniProt O15111); conditions: at 1 µM
T3 sequence (whole entry): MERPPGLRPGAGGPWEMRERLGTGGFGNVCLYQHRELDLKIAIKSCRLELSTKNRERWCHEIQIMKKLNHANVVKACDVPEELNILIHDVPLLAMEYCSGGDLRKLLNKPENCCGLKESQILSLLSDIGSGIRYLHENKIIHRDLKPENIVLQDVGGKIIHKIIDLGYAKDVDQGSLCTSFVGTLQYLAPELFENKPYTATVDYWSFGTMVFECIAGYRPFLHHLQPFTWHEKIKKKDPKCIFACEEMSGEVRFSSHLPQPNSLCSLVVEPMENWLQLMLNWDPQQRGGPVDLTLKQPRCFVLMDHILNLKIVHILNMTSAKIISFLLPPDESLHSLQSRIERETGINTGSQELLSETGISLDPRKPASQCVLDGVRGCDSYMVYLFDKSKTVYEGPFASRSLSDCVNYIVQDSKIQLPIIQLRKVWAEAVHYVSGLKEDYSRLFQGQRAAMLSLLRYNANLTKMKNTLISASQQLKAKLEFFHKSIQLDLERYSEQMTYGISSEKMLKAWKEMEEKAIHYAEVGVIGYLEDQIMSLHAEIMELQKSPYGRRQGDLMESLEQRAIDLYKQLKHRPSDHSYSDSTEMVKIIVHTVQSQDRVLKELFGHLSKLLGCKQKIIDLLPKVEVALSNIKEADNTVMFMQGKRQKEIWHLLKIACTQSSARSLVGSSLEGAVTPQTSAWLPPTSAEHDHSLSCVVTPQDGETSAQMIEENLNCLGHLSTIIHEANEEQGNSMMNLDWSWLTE

[7] = biological target: T3, Inhibitor of nuclear factor kappa-B kinase subunit alpha (Homo sapiens); conditions: at 10 µM
[8] = biological target: T4, Inhibitor of nuclear factor kappa-B kinase subunit beta (Homo sapiens) (UniProt O14920); conditions: at 1 µM
T4 sequence (whole entry): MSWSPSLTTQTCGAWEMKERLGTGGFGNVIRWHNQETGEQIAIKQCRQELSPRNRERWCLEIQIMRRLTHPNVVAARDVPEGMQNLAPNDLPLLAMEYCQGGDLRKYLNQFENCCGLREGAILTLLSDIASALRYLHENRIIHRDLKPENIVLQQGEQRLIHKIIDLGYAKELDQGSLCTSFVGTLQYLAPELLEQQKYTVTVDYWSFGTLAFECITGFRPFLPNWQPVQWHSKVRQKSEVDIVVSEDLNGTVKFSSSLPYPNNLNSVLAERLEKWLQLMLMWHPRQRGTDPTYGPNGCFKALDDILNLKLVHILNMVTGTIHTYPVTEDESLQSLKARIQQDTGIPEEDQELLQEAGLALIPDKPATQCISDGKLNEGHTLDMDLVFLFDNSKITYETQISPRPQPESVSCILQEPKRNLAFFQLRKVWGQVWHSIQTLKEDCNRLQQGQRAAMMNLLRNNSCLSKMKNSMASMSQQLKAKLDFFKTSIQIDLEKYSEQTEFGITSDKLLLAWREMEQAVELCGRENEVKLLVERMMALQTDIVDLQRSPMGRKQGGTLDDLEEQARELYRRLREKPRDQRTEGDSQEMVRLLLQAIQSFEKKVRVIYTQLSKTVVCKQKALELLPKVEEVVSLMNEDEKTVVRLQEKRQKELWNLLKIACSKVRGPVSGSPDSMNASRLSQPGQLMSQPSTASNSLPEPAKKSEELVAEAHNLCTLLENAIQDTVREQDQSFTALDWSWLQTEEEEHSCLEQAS

[9] = biological target: T4, Inhibitor of nuclear factor kappa-B kinase subunit beta (Homo sapiens); conditions: at 10 µM
[10] = biological target: Insulin receptor (Homo sapiens) (UniProt P06213); conditions: at 1 µM
Sequence of Insulin receptor (Homo sapiens) (P06213 28-758 limits assumed): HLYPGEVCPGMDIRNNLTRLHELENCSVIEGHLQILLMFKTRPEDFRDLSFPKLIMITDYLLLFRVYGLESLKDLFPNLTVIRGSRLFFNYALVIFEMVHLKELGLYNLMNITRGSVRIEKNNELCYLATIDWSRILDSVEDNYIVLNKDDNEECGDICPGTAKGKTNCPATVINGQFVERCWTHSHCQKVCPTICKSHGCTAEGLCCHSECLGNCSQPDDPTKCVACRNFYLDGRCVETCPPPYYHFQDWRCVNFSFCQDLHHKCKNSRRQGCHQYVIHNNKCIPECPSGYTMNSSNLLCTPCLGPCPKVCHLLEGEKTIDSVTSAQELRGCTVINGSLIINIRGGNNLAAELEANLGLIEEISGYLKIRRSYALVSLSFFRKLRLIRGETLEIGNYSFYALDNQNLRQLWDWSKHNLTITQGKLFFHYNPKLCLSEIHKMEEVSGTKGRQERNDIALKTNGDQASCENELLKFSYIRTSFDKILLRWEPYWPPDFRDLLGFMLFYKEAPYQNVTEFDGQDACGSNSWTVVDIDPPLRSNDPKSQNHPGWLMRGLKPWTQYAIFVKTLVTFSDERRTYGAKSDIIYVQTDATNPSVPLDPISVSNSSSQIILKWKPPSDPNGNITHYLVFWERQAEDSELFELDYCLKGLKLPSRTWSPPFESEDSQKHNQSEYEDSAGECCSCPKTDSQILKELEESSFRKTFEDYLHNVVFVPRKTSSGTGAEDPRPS
Sequence of Insulin receptor (Homo sapiens) (P06213 763-1382 limits assumed): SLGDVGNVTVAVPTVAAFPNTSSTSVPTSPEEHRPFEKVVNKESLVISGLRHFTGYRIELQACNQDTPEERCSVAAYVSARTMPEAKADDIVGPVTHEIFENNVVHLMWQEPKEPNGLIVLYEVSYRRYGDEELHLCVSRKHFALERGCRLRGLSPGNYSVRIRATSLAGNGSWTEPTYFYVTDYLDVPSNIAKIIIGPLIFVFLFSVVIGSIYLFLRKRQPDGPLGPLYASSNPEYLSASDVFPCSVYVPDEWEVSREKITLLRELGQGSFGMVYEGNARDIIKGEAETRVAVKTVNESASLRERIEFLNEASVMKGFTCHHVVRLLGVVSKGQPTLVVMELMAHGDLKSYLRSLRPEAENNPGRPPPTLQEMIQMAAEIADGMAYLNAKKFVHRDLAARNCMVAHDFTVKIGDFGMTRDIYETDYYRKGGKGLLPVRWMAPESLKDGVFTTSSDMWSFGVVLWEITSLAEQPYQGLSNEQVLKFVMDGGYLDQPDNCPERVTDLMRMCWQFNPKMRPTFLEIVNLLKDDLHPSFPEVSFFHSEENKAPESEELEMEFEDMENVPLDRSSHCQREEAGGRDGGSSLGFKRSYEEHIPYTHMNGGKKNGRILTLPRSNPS

[11] = biological target: Insulin receptor (Homo sapiens) (UniProt P06213); conditions: at 10 µM
[12] = biological target: Insulin receptor (Homo sapiens) (UniProt P06213); conditions: at 1 µM; remark: listed apart in the source
[13] = biological target: Insulin receptor (Homo sapiens) (UniProt P06213); conditions: at 10 µM; remark: listed apart in the source
[14] = biological target: Interleukin-1 receptor-associated kinase 1 (Homo sapiens) (UniProt P51617); conditions: at 1 µM
Sequence of Interleukin-1 receptor-associated kinase 1 (Homo sapiens) (P51617 whole entry, looked up): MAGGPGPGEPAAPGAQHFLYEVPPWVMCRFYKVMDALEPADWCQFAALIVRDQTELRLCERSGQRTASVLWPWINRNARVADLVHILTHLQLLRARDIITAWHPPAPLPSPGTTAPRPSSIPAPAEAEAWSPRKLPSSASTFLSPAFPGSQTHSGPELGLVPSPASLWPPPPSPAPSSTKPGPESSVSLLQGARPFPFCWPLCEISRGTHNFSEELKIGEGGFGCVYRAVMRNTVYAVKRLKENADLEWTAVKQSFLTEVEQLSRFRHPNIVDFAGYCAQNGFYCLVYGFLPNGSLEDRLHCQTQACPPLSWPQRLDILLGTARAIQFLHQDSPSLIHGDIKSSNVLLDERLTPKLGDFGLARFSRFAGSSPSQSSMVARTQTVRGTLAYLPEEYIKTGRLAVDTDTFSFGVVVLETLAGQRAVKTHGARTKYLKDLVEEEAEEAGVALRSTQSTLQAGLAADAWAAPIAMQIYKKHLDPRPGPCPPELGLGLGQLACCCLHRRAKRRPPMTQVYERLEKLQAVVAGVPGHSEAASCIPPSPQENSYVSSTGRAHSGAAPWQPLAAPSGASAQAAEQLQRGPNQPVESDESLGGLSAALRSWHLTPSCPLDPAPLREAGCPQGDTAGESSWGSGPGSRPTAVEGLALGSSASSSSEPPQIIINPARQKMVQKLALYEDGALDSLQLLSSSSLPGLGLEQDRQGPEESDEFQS

[15] = biological target: Interleukin-1 receptor-associated kinase 1 (Homo sapiens) (UniProt P51617); conditions: at 10 µM
[16] = biological target: T5, Interleukin-1 receptor-associated kinase 4 (Homo sapiens) (UniProt Q9NWZ3); conditions: at 1 µM
T5 sequence (whole entry): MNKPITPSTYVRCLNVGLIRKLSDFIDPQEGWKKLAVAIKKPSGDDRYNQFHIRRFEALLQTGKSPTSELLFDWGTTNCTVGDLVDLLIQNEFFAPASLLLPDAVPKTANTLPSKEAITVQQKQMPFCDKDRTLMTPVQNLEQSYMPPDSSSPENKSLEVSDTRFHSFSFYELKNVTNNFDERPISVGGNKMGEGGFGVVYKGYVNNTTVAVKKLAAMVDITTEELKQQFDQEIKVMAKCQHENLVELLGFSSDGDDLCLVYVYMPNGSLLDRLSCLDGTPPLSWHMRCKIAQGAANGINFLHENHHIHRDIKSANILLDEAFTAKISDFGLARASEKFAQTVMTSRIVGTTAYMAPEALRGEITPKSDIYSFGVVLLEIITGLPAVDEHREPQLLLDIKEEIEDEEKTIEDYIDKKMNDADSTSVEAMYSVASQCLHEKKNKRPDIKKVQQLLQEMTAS

[17] = biological target: T5, Interleukin-1 receptor-associated kinase 4 (Homo sapiens); conditions: at 10 µM
[18] = biological target: Insulin receptor-related protein (Homo sapiens) (UniProt P14616); conditions: at 1 µM
Sequence of Insulin receptor-related protein (Homo sapiens) (P14616 27-742 limits assumed): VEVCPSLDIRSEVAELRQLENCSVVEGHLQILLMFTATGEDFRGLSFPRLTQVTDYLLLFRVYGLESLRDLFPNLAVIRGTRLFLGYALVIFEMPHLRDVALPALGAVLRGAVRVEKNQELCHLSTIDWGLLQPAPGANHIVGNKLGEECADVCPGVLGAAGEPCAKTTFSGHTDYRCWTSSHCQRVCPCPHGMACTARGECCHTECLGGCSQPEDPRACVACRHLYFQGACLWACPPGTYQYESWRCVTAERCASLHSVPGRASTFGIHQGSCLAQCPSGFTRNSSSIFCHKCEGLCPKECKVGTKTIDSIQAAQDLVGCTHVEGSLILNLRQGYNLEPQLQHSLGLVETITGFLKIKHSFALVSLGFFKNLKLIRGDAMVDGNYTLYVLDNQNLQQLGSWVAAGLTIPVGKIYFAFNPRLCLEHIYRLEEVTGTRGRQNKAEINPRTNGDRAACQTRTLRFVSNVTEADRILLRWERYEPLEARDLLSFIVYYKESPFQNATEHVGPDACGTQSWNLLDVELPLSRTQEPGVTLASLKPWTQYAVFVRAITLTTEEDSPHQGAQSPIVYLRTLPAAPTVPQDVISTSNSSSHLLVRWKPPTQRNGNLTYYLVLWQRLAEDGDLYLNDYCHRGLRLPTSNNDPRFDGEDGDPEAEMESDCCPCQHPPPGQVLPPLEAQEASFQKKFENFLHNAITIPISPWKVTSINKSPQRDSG
Sequence of Insulin receptor-related protein (Homo sapiens) (P14616 747-1297 limits assumed): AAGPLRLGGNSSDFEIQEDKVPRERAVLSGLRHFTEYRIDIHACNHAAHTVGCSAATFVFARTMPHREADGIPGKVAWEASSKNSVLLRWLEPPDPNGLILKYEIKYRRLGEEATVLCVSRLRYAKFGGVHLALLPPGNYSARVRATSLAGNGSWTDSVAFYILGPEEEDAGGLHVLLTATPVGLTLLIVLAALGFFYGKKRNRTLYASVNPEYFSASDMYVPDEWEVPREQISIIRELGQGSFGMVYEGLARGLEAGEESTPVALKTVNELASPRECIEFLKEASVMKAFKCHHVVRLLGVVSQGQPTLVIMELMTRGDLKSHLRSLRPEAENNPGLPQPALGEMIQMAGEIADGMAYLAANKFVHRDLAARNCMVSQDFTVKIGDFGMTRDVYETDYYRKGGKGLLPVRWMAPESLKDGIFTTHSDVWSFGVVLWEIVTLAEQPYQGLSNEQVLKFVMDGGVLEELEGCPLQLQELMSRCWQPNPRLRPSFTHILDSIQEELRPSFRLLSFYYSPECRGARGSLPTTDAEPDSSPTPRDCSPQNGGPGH

[19] = biological target: Insulin receptor-related protein (Homo sapiens) (UniProt P14616); conditions: at 10 µM
[20] = biological target: T6, Tyrosine-protein kinase ITK/TSK (Homo sapiens) (UniProt Q08881); conditions: at 1 µM
T6 sequence (whole entry): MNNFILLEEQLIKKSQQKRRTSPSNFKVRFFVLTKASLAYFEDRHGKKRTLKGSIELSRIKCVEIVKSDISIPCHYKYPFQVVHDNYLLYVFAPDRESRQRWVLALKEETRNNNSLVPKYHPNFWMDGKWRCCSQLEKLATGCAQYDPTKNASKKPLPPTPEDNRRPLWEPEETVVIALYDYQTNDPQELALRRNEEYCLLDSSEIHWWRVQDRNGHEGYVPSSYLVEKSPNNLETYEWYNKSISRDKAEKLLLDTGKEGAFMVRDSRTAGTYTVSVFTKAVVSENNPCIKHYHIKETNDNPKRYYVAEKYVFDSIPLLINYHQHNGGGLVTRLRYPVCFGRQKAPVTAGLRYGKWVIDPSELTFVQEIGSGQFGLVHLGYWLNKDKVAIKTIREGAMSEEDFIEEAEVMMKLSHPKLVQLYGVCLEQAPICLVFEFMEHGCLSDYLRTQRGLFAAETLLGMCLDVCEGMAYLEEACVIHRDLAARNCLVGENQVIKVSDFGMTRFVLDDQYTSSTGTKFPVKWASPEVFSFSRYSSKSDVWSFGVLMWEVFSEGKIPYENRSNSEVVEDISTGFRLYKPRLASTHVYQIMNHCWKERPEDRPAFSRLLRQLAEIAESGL

Structure (SMILES) | residual activity [1] [%] | residual activity [2] [%] | residual activity [3] [%] | residual activity [4] [%] | residual activity [5] [%] | residual activity [6] [%] | residual activity [7] [%] | residual activity [8] [%] | residual activity [9] [%] | residual activity [10] [%] | residual activity [11] [%] | residual activity [12] [%] | residual activity [13] [%] | residual activity [14] [%] | residual activity [15] [%] | residual activity [16] [%] | residual activity [17] [%] | residual activity [18] [%] | residual activity [19] [%] | residual activity [20] [%]
O=C1NC(=O)c2cc(Nc3ccc(F)cc3)c(Nc3ccc(F)cc3)cc21 | 54 | 78 | 76 | 90 | 77 | 111 | 113 | 108 | 95 | 115 | 103 | 94 | 85 | 83 | 63 | 99 | 110 | 122 | 83 | 110
COc1cc2ncnc(N3CCN(C(=O)Nc4ccc(Oc5ccccc5)cc4)CC3)c2cc1OC | 53 | 80 | 76 | – | – | 103 | – | 113 | 115 | 115 | 113 | 98 | 97 | 76 | 57 | 87 | 98 | 117 | 80 | 88
Cc1cccc(-c2[nH]c(C(C)(C)C)nc2-c2ccc3c(c2)OCO3)n1 | 72 | 10 | 0 | 106 | 96 | – | – | – | – | – | 89 | – | – | 87 | 75 | – | – | 104 | 88 | 96
Nc1n[nH]c2nnc(-c3c(-c4ccccc4)nn4ccccc34)cc12 | 67 | 88 | 83 | 82 | 76 | 115 | 107 | 102 | 102 | 70 | 25 | 89 | 44 | 95 | 104 | 66 | 64 | 88 | 23 | 96
O=C1c2ccccc2-[n+]2ccc3c([nH]c4ccccc43)c21 | 53 | 81 | 78 | 86 | 92 | 108 | 108 | 113 | 97 | 84 | 93 | 101 | 86 | 106 | – | 79 | 78 | 101 | 92 | 96
Nc1nc(Nc2ccc(S(N)(=O)=O)cc2)nn1C(=S)Nc1c(F)cccc1F | -2 | 13 | 2 | 74 | 83 | 10 | 1 | 33 | 6 | – | – | – | – | 8 | 16 | 8 | 0 | – | – | 44
CO[C@H]1[C@@H](OC)C[C@H](C)[C@@H](OC)C2=CC(=O)C=C(NC(=O)/C(C)=C/C=C/[C@H](OC)[C@@H](OC(N)=O)/C(C)=C/[C@@H]1C)C2=O | 69 | 99 | 89 | 106 | 96 | 85 | 113 | 111 | 107 | 109 | 117 | 100 | 112 | 106 | 94 | 107 | 99 | 133 | 79 | 106
